Bioassay records (PubChem BioAssay)
Sampled rows, rich in hits. Any-hit rate of the full collection: about 8.8%.
HTT aggregate: qHTS Multiplex Assay to Identify Dual Action Probes in a Cell Model of Huntington: Aggregate Formation (GFP); PC12 HttQ103-GFP aggregates, Acumen cytometry, 40 h; Potency, µM (series often up to 46.1 µM), for inactives: at the highest dose activity change, negative = inhibition, hits mostly inhibitors; hit rate 1.1% among 220,000; AID 1688, 2009; active = well fitted curve in the direction sought with a large enough effect; inconclusive = small, poorly fitted or top-dose-only effect, or another doubt; inactive = no such curve, though single readings can be large; an effect the other way counts as inactive or inconclusive; note: % is set by controls: 0 for no effect and ±100 for the full control effect; nearly all actives have a fitted effect of over 60% in size
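Ecdysone-promoter PC12 model expressing HTT exon 1 Q103 fused to GFP, induced by tebufenozide at 100 nM final. Compounds titrated; aggregates sized 1–25 µm scored on a 488 nm laser cytometer.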
HPGD block: qHTS Assay for Inhibitors of HPGD (15-Hydroxyprostaglandin Dehydrogenase); Potency, µM, inactives show top-dose activity change, negative = inhibition, usual class: inhibitors; 15-hydroxyprostaglandin dehydrogenase [NAD(+)] (Homo sapiens), P15428; hit rate 4.3% among 150,000; AID 894, 2007; purified HPGD, NADH fluorescence kinetic, PGE2 substrate; note: % is set by controls: 0 for no effect and ±100 for the full control effect
Target sequence (P15428 whole entry, looked up): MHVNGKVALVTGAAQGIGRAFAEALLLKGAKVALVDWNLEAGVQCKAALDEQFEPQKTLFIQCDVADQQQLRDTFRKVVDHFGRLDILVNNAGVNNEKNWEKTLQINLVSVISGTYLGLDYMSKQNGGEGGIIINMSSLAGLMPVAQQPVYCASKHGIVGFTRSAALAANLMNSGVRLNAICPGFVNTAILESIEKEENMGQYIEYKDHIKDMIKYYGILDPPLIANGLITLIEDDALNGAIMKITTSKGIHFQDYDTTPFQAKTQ
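NADH formation kinetics: reaction with 30 uM PGE2 and 1 mM NAD+ (final), 20 nM enzyme, Tris-HCl pH 8 with Tween 20, after 15 min compound preincubation at room temperature. Fluorescence change, last versus first of five reads.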
HTT cytoprotect: qHTS Multiplex Assay to Identify Dual Action Probes in a Cell Model of Huntington: Cytoprotection (ATP). hit rate 0.14% among 230,000. PC12 HTT-Q103 induced, cytoprotection, ATP luminescence, 40 h. Potency, µM (titrated, usually from 56.4 µM), for the others: cytoprotection (ATP increase), hits mostly activators; active = well fitted curve in the direction sought with a large enough effect; inconclusive = small, poorly fitted or top-dose-only effect, or another doubt; inactive = no such curve, though single readings can be large; an effect the other way counts as inactive or inconclusive; note: % of control where 0% means no effect; nearly all actives have a fitted effect of over 45% in size
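Stable PC12 Q103-GFP cells in serum-supplemented, phenol red-free DMEM; induction by tebufenozide at 100 nM final; compound dose series; cell viability quantified luminescently from ATP.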
ALDH1A1 inh: qHTS Assay for Inhibitors of Aldehyde Dehydrogenase 1 (ALDH1A1); Aldehyde dehydrogenase 1A1 (Homo sapiens), P00352; Purified ALDH1A1, NADH fluorescence, propionaldehyde substrate; Potency, µM (series often up to 75.3 µM), inactives show at the top dose activity, negative = inhibition, actives largely listed as inhibitors; hit rate 7.3% among 220,000; AID 1030, 2008;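 note: plate controls were no enzyme wells and a reference inhibitor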
Target sequence (P00352 whole entry, looked up): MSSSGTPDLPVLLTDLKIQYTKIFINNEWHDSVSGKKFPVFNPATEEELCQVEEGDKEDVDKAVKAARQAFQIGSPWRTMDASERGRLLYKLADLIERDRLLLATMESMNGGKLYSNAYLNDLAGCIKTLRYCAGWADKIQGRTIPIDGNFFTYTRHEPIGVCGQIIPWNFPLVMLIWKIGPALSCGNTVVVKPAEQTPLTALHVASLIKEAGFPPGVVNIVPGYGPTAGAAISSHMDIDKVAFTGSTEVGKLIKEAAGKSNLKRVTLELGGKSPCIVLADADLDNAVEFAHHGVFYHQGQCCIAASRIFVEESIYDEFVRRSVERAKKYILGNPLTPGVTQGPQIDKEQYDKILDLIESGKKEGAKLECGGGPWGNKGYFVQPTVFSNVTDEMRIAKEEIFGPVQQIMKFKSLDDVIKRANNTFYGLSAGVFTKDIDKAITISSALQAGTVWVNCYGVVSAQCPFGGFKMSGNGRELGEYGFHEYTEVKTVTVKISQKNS
Lamin A splicing: qHTS Assay for Modulators of Lamin A Splicing; HeLa LMNA splicing GFP/RFP minigene ratio, 48 h; Potency, µM (doses to about 46.1 µM), inactives show at the highest dose ratio change, negative = inhibition, hits mostly inhibitors; hit rate 0.01% among 200,000; AID 1487, 2009; active = well fitted inhibition curve with a large enough effect in the signal ratio, with a control signal flat, not every such curve was filed as active; inconclusive = small, poorly fitted or top-dose-only effect, or effect the other way, or a change in a side signal; the % refers to the signal ratio; note: % is set by controls: 0 for no effect and ±100 for the full control effect
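Read-out is the ratio of GFP to DsRed2 object intensity, acquired by 488 nm laser-scanning cytometry on HeLa lamin A-EGFP minigene reporter cells. Compound incubation 48 hrs at 37 °C in Opti-MEM with 2% FBS; DMSO 0.5% final.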
* = called active by the depositor; ? = inconclusive; / = not tested or not shown; [ ] = dose if it differs, or a comment. Unless noted, calls come from the whole dose curve; as a rule, active = well fitted inhibition curve with a large enough effect (not every such curve was filed as active); inconclusive = small, poorly fitted or top-dose-only effect, or another doubt; inactive = no such curve, though single readings can be large or run the other way. Potency is the fitted concentration of half-maximal effect.

SMILES	HTT aggregate	HPGD block	HTT cytoprotect	ALDH1A1 inh	Lamin A splicing
O=C1NCN(c2ccccc2)C12CCN(c1nnnn1-c1ccccc1)CC2	-1%[9.22 µM]	-6%	13%	22µM*	-10%
O=c1[nH][nH]c(=S)c(=O)[nH]1	/	4µM*	-9%[10 µM]	?	/
COc1ccc2[nH]cc(CCNc3ccnc(-c4ccccc4Cl)n3)c2c1	/	/	-19%	25µM*	?
CN(C)c1ccc(/C=N/c2cc(-c3ccccc3)nn2-c2ccccc2)cc1	3%	-20%	2%	7.9µM*	-1%
Cc1ccc(S(=O)(=O)Nc2ccccc2C(=O)Nc2nc(-c3ccc(F)cc3)cs2)cc1	9%	?	-44%[0.074 µM]	?	?
CCc1ccc2c(c1)c1nnc(NN)nc1n2C	-8%[9.22 µM]	/	8%[10 µM]	/	/
CCOC(=O)c1c(N)sc2c1CCCC2	-8%	?	-8%	20µM*	3%
O=S(=O)(O)c1ccc2c(N=Nc3c(O)ccc4ccccc34)cccc2c1	/	-4%	-8%[10 µM]	-11%[13.5 µM]	/
CC1(C)CC(=O)C(C=NCC(N)=O)=C(O)C1	11µM*	-2%	-63%	-18%	-9%
CCCSc1nnc2[nH]c(=O)cc(N)n12	5%	-8%	18%[10 µM]	5%	-15%
COc1c(C)cc(C(=O)C2CCCN(C(=O)/C=C/c3ccccn3)C2)cc1C (configuration not stated)	-4%	/	-1%	14µM*	/
COC(=O)C1=C(C)OC(N)=C(C#N)C1c1cc2cccc(C)c2nc1Cl (configuration not stated)	9%[9.22 µM]	/	?	28µM*	/
N#CC1(c2ccc(NC(=O)c3ccccc3)cc2)CCCC1	9%	-24%	-73%	4.5µM*	3%
COc1ccccc1C1C(C(=O)c2cc3ccccc3o2)=C(O)C(=O)N1CCN1CCOCC1 (configuration not stated)	15%	-11%	0%[0.074 µM]	20µM*	2%
C[C@]12CC[C@@H]3c4ccc(O)cc4CC[C@H]3[C@@H]1C[C@H](O)C2O (some centres not stated)	3%	/	5%	/	2%
CCn1c(C(=O)N2CCC(C(=O)NCCCSC3CCCCC3)CC2)cc2sccc21	?	-15%	-4%	3.2µM*	-17%
CCn1c(CNc2ccc(F)cc2)nnc1SCC(=O)Nc1ccc(OC)cc1OC	26%	/	-20%	14µM*	1%
COc1ccc(CCNC(=O)COC(=O)Cn2cnc3ccccc32)cc1OC	-6%	/	-19%	?	-8%[46 µM]
COc1ccc(C2CC2/C(C)=N/OC(=O)c2cccs2)cc1 (configuration not stated)	8%	22µM*	3%[10 µM]	-14%	15%
CCCCn1c(SCC(=O)Nc2nnc(C)s2)nnc1-c1ccncc1	-1%[9.22 µM]	/	-14%	-5%	/
Cn1c(=O)c2c(nc(NC3CCCCC3)n2CC(O)COc2ccccc2)n(C)c1=O (configuration not stated)	?	-7%	-47%	?	?
COC(=O)CC/C(O)=C1\C(=O)CC(C)(C)CC1=NCc1nc2ccccc2[nH]1	-8%	/	5%	-7%	/
Cn1ncc2c(N3CCN(c4ccc(F)cc4)CC3)ncnc21	/	/	/	/	2%[46 µM]
COc1cc(C2NC(C(=O)O)CS2)ccc1OCc1ccccc1C#N (configuration not stated)	12%	-17%	15%	8.9µM*	6%
Brc1ccc2ncnc(NCc3ccccc3)c2c1	2.2µM*	-29%	22%	-12%	?
SMILES	HTT aggregate	HPGD block	HTT cytoprotect	ALDH1A1 inh	Lamin A splicing
CCC(=O)/C=C1\Sc2ccc(OC)cc2N1CC	?	28µM*	-19%[10 µM]	?	19%
COC(=O)c1c[nH]n2c(=O)c(Cl)c(C)nc12	-2%	-11%	/	-4%	0%
CCOc1ccccc1OCCCOc1ccc([N+](=O)[O-])cc1Cl	-13%	-6%	-38%	?	?
CC(C)CC(=O)NC(=S)Nc1ccc(S(=O)(=O)NC(C)(C)C)cc1	-17%	-18%	8%[10 µM]	?	?
O=C(c1ccccc1Cl)N1CCN(CCc2ccccn2)CC1	/	/	/	/	-2%[46 µM]
N#Cc1c(N)[nH]c(=S)c(C#N)c1-c1ccccc1	13%	-24%	-10%	28µM*	-5%
COc1ccc(OC)c(NC(=O)c2cc(-c3cc(Cl)ccc3O)n[nH]2)c1	-3%	?	0%	-8%	?
CC(C)(C)NS(=O)(=O)c1cccc(S(=O)(=O)c2cccc(S(=O)(=O)NC(C)(C)C)c2)c1	-11%	20µM*	-21%	5%	?
CCCN(CCC)c1ncnc2nc[nH]c12	7.9µM*	-4%	5%	6%	6%
CCNC(=O)Cn1c(-c2cccs2)cc2ccccc21	/	/	/	/	-7%[46 µM]
N#CCCn1c(=O)c(-c2ccc(Cl)cc2)nc2cnc(Oc3ccccc3)nc21	/	/	13%	?	7%
Cc1cc(C(=O)CCl)c(C)n1-c1cccc([N+](=O)[O-])c1	?	/	4%[10 µM]	0.32µM*	-12%[46 µM]
CCOC(=O)C1CCN(C(=O)CSc2n[nH]c(-c3ccccc3Cl)n2)CC1	/	/	/	/	6%[46 µM]
CCOc1ccc(S(=O)(=O)NCCCl)cc1	2%[9.22 µM]	/	-9%[10 µM]	14%	/
CCOC(=O)c1ccc(CC2S/C(=C(\C#N)C(C)=O)NC2=O)cc1 (configuration not stated)	23%	14µM*	-35%	-14%	?
COc1cc(CNc2ccc(N3CCN(C(C)=O)CC3)cc2)ccc1OCc1ccccc1	3%[9.22 µM]	/	3%[10 µM]	18µM*	15%[46 µM]
C(=N\Nc1nc(-c2ccccc2)cs1)/c1cccnc1	3%	-15%	-5%[10 µM]	-13%	-14%
CCOC(=O)c1cc(-c2ccc(C)cc2)n(CCC(=O)N2CCN(c3ccccn3)CC2)c1C	2%	-20%	19%[10 µM]	2%	?
O=C(NCc1ccco1)c1ccc(Cn2c(SCc3ccccc3)nc3cccnc32)cc1	/	/	/	/	13%[46 µM]
COC(=O)c1sccc1NC(=S)N1CCN(c2ccccc2)CC1	-8%	-5%	15%[10 µM]	5%	?
CCNC(=O)C/C(C)=N/NC(=O)C1CCCCC1	12%	-4%	3%[10 µM]	3%	-11%
CC(=O)c1cccc(NC(=O)CCn2nc(C)c(S(=O)(=O)N3CCCCC3)c2C)c1	/	/	/	/	17%[46 µM]
O=c1cc(N2CCCCC2)c(-c2ccccc2)nn1Cc1cccc(Cl)c1	?	-19%	-95%	22µM*	?
Cc1ccc(C(=O)CC2(O)C(=O)N(Cc3ccccc3Cl)c3ccccc32)o1 (configuration not stated)	3.2µM*	-21%	-33%	3.5µM*	?
O=C(Nc1cccc(S(=O)(=O)N2CCCCC2)c1)c1ccc2c(=O)n3c(nc2c1)CCCCC3	-9%	/	29%[10 µM]	2.5µM*	?
Cc1ccccc1CNC(=O)c1ccc(Cn2c(SCc3cccc(F)c3)nc3cccnc32)cc1	/	/	/	/	-8%[46 µM]
CCOC(=O)c1ccc(NC(=S)N2CCSC2c2c(F)cc(F)cc2F)cc1 (configuration not stated)	-3%	-5%	-3%[10 µM]	-3%	?
